GSH fluor = compound fluorescence on glutathione beads, profiling panel, artefact control, biophysical, 488/530 nm, flow cytometry. fluorescence (KMESF) at 10 µM. GSH beads flow cytometry, compound fluorescence 488/530 nm; active compounds read high. hit rate 0.25% among 190,000. AID 1776, 2009; in the data active = fluorescence above about 89;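 also: glutathione beads carrying GST-tagged Bcl family fusion proteins plus one bare bead set; values are compound well signal with DMSO vehicle wells as background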
RGS8-Gao = RGS8-Galphao binding modulators, primary screen, biochemical, multiplexed bead flow cytometry; Guanine nucleotide-binding protein G(o) subunit alpha (Homo sapiens), P09471; actives lie on both sides; response (percent of control binding), % at 10 µM; hit rate 0.34% among 220,000; in the data active = response below about 60% or above about 140%; inactive = in between;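 also: Galphao activated as the GDP aluminium fluoride complex binding bead-coupled RGS8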
Target sequence (P09471 whole entry, looked up): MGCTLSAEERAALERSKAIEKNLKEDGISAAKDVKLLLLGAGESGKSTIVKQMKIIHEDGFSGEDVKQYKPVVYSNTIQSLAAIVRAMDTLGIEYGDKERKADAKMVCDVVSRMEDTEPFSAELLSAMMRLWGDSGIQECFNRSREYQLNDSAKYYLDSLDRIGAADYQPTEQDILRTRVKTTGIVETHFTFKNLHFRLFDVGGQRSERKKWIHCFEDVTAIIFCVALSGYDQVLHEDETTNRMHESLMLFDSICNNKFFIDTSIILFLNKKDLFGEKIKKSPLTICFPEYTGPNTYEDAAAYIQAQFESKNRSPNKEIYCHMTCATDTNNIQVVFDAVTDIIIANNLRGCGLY
RGS4-Gao reg = modulators of RGS4 binding to Galphao, primary screen, biochemical, multiplexed bead flow cytometry. actives lie on both sides. binding response (% of control), % at 10 µM. hit rate 0.33% among 220,000. AID 1415, 2008; in the data active = binding response below about 49% or above about 150%; inactive = in between;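 also: fluorescent Galphao activated with aluminum fluoride binding bead-coupled RGS4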
RGS16-Gao = modulators of RGS16 binding to Galphao, primary screen, biochemical, human proteins, multiplexed bead flow cytometry. hit rate 0.38% among 220,000. bead-based flow cytometry RGS16-Galphao binding, fluorescence; actives lie on both sides. binding response (% of control), % at 10 µM. Regulator of G-protein signaling 16 (Homo sapiens) + Guanine nucleotide-binding protein …; call rule not given here;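 also: Galphao activated by GDP with aluminum fluoride before binding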
Target sequence (O15492 whole entry, looked up): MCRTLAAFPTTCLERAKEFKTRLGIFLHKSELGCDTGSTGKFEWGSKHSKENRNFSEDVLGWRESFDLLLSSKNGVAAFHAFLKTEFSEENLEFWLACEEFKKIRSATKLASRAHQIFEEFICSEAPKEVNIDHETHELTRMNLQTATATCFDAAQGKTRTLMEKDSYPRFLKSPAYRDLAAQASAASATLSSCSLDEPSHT
Target sequence (P09471 whole entry, looked up): as the sequence (P09471 whole entry, looked up) above
RGS7-Gao reg = RGS7-Galphao binding modulators, primary screen, biochemical, multiplexed bead flow cytometry | Guanine nucleotide-binding protein G(o) subunit alpha (Homo sapiens), P09471 | actives lie on both sides | binding response (% of control), % at 10 µM | hit rate 0.35% among 220,000 | AID 1439, 2008; in the data active = binding response below about 49% or above about 150%; inconclusive = no clear call, values can overlap the other calls; inactive = in between;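 also: fluorescent Galphao held in activated GDP-AlF4 state binding bead-coupled RGS7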
Avidin bead fluor = green autofluorescence of compounds with avidin beads – biophysical, 488/530 nm, flow cytometry, artefact control, profiling panel; compound fluorescence 488/530 nm; active compounds read high; fluorescence (KMESF) at 10 µM; hit rate 0.38% among 220,000; AID 1775, 2009; in the data active = fluorescence above about 47
* hit, by the source's call; ? = inconclusive; nt = not tested or not shown; ! = not active in a repeat; [ ] = another dose, or the depositor's remark. The list is not random: actives were taken first. Their share in the collection is about 1.2%.

SMILES	GSH fluor	RGS8-Gao	RGS4-Gao reg	RGS16-Gao	RGS7-Gao reg	Avidin bead fluor
Cn1ccnc1SCC(=O)Nc1cccc2ccccc12	11	111.3	103.4	131.2	103.3	7
CCCCOC(=O)C1[C@H]2C(=O)N(c3ccccc3CC)C[C@]23C=C[C@H]1O3 (some centres undefined)	28	95.8	97.3	95.3	104.5	16
Cc1ccc(-c2nn(CCC(=O)NN3CCOCC3)c(=O)c3ccccc23)cc1	nt	95.4	95.4	96.5	?	6
Cc1ccc(Cl)cc1NC(=O)COC(=O)CC1CC2CCC1C2 (centres undefined)	262*	104.5	101.9	103.9	104.7	9
COc1cc(OC)c(OC)cc1NC(=O)CC1COc2ccccc2O1 (centres undefined)	17	102.2	105.1	105.4	102.0	8
N/C(=N\OC(=O)c1cccs1)c1ccccc1	5	102.1	116.1	85.2	148.5	51*
Clc1ccc(/C=N/Nc2nn[nH]n2)cc1	144*	101.2	99.5	95.3	99.2	7
N/N=c1\sc2ccccc2n1-c1ccccc1	14	105.7	106.4	103.7	104.5	47*
C=CCNC(=O)CCCc1ccccc1	22	101.2	101.1	100.4	113.7	52*
COc1ccc(NC(=O)CC(NCCc2ccccc2)C(=O)O)c(OC)c1 (centres undefined)	13	101.0	99.5	100.5	99.1	23
CCNC(=S)N(Cc1ccco1)Cc1cc2cc(OCC)ccc2[nH]c1=O	11	97.8	98.3	97.6	97.1	10
O=C(c1ccc(Cn2cc(Br)cn2)o1)N1N=C(C(F)F)CC1(O)C(F)F (centres undefined)	39	111.2	150.4*[activator]	145.2	145.2	66*
COc1cc2[nH]c(=O)n(Cc3ccc(C(=O)NC4CCCC4)cc3)c(=O)c2cc1OC	10	107.1	111.2	105.8	103.6	24
CCOC(=O)N1CCC(NC(=O)c2cc3c(=O)[nH]c4ccccc4c3n2C)CC1	10	99.9	101.3	104.1	101.7	6
CC(C)CC(NC(=O)C(CC(C)C)NC(=O)OC(C)(C)C)C(N)=O (centres undefined)	44	101.3	113.7	105.3	106.7	26
CCn1c(N)c(C(=O)NC)sc1=S	87*	69.4	99.1	43.6	125.6	8
O=C(C1CCN(S(=O)(=O)c2cccnc2)CC1)N1CCN(C2CCCC2)CC1	29	102.0	106.0	111.2	119.6	71*
Cn1ncc2c(=O)n(CC(=O)NC34CC5CC(CC(C5)C3)C4)cnc21	26	102.2	104.8	104.3	121.5	84*
Cc1ccc[n+](-c2nc3ccccc3nc2C(=C=[N-])C#N)c1	11	82.8	110.7	82.2	?	61*!
CC(=O)Oc1ccc2oc3c(c2c1)C(=O)CCC3	260*	99.9	98.2	96.2	98.8	8
Cc1ccc(S(=O)(=O)N2CCC(C(=O)N[C@H](C(=O)NC3CCS(=O)(=O)C3)C(C)C)CC2)cc1 (some centres undefined)	34	107.6	107.0	100.3	108.3	6
Cc1cc(C)n(CC(O)CN(c2ccccc2)S(=O)(=O)c2ccccc2)n1 (centres undefined)	39	96.0	100.4	115.6	145.9	67*
CCn1c(SCC(=O)N2CC(=O)Nc3ccccc32)nnc1-c1ccoc1C	260*	98.9	98.7	99.9	98.9	7
Cc1nc2ccccc2c(=O)n1/N=C/c1ccccc1	37	100.7	99.4	93.8	99.2	9
O=C(N1CCN(c2ccccc2)CC1)C12CC3CC(CC(C3)C1)C2	23	102.9	105.2	106.4	104.2	12
SMILES	GSH fluor	RGS8-Gao	RGS4-Gao reg	RGS16-Gao	RGS7-Gao reg	Avidin bead fluor
CC(C)(C)NC(=S)NCC1CC1	nt	99.0	99.6	102.9	?	3
Cc1ccccc1CS(=O)(=O)c1nnc([C@H](Cc2ccccc2)NC(=O)OC(C)(C)C)o1	6	93.6	115.8	92.3	131.7	48*
COC(=O)c1cc2c(ccn2-c2ccc(F)cc2)n1C(C)C	10	103.6	108.7	102.4	110.7	52*
Cn1nnc(NC(=O)CSc2ccc(Cl)cc2)n1	25	99.5	99.0	98.1	105.2	48*
O=C(COC(=O)c1ccccc1Oc1ccccc1)NC1CC1	16	99.8	103.4	101.9	102.6	9
CN(C)CCC1c2ccc(Cl)cc2CCc2cccnc21 (centres undefined) (tested in a mixture with another compound)	nt	100.1	101.1	98.3	?	6
O=C(CN1C(=O)c2ccccc2C1=O)OCC(=O)N1CCc2ccccc2C1	268*	99.0	100.2	103.3	96.1	8
COc1ccccc1C1CCN(C(=O)c2ccco2)CC1	nt	103.4	96.3	102.7	?	7
COc1ccc(Cn2c(=O)c3[nH]cnc3n(-c3ccc(C)cc3)c2=O)cc1	nt	127.7	130.8	137.1	?	5
Cc1ccc(C(O)P(=O)(OC2CCCCC2)OC2CCCCC2)cc1 (centres undefined)	38	104.3	93.8	128.9	107.5	56*
COc1ccc(OCCC(=O)OCC(=O)NCc2ccco2)cc1	259*	99.1	92.5	92.2	94.4	6
CC(=O)N1CCC2(CC1)C(C#N)=C(N)OC1=C2C(=O)CC(C)(C)C1	12	99.3	103.4	103.5	109.1	51*
C=CCN(C(=O)Nc1ccc(Cl)cc1)C1CC(=O)N(c2ccc(OC)cc2)C1=O (centres undefined)	7	99.0	100.8	96.7	100.4	9
CC(=O)NCCc1c[nH]c2ccc(OCC(O)CNC(C)(C)C)cc12 (centres undefined)	nt	103.1	118.9	116.0	?	15
Cc1ccc(C)n1-n1c(C)nc2scc(-c3ccccc3)c2c1=O	17	100.3	109.4	106.3	138.6	86*
COc1ccc(C2CC(c3ccccc3)Nc3nc(N)nn32)cc1 (centres undefined)	17	100.3	100.1	103.7	112.3	50*
Cc1ccc(S(=O)(=O)Nc2nc(C)cc(NCCN)n2)cc1	279*	99.1	98.5	102.8	98.9	7
Cc1noc(C)c1CSc1ncnc2sc3c(c12)CCCCC3	21	96.8	96.1	96.2	96.0	6
O=C(O)/C=C/C(=O)N1CCN(S(=O)(=O)c2cccc(C(F)(F)F)c2)CC1	23	101.0	99.7	104.8	98.3	10
N#C/C(=C/Nc1ccccc1)c1ccsc1	15	104.3	103.0	105.2	110.2	51*

Screening results deposited in PubChem by NMMLSC.
